Rows were chosen to be rich in hits. Some 2% of all compounds tested hit in one or more screens of this group.
FUS yeast rescue: FUS proteinopathy suppression in yeast. 390,000 compounds, 0.24% hits. AID 1347120. S. cerevisiae FUS-expressing, growth rescue, OD600, 24 h. Potency, µM (titrated, usually from 76.6 µM), usual class: activators;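 also: potency is read from the fitted curve at half-maximal effect; plate controls were DMSO vehicle for no effect and reference control for full effect; nearly all actives have a fitted effect of over 55% in size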
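Compound concentration series was pinned onto galactose-induced FUS-expressing yeast seeded at OD 0.005. Plates sat 24hr at 30C; absorbance at 600 nm gave growth. DMSO served as background control.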
IDH1 R132H inh: blocks human mutant IDH1 R132H enzyme; IDH1-R132H enzyme, NADPH consumption, diaphorase/resazurin fluorescence; O75874; Potency, µM (titrated, usually from 76.6 µM), without a hit: top-dose activity change, negative = inhibition, usual class: inhibitors; 390,000 compounds, 0.093% hits; also: potency is read from the fitted curve at half-maximal effect; % is scaled to controls: 0 for no effect and ±100 for the full control effect; nearly all actives have a fitted effect of over 65% in size
Target sequence (O75874 whole entry R132H, stated change not applied): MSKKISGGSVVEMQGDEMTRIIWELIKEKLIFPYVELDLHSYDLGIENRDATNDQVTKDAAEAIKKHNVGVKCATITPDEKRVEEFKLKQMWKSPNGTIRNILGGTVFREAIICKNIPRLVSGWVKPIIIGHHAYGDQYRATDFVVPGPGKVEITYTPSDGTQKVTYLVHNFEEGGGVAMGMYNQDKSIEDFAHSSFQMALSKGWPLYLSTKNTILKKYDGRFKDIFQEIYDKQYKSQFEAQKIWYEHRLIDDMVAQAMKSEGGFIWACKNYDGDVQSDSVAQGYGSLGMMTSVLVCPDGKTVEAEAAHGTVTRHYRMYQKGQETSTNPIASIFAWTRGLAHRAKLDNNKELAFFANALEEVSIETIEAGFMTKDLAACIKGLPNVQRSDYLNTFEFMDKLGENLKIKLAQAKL
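IDH1-R132H (0.5 ug/mL) preincubated 30 min with compound, then NADPH (0.016 mM) and alpha-KG (2 mM) added; 80 min at RT, pH 7.5. Remaining NADPH coupled via diaphorase/resazurin to fluorescence (540/590 nm); concentration-response curves normalized to no-enzyme control.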
aSyn yeast inh: inhibitors of alpha-synuclein toxicity in yeast. Yeast expressing alpha-synuclein, growth rescue, BacTiter-Glo, 24 h. Potency, µM (highest dose often 46.1 µM), inactives show at the highest dose growth rescue (activation), most hits filed as activators. 370,000 compounds, 0.14% hits; also: potency is read from the fitted curve at half-maximal effect; % of control where 0% means no effect; nearly all actives have a fitted effect of over 65% in size
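Screening used galactose-induced yeast with toxic alpha-synuclein levels, exposed to compound for 24 hr at 30 deg C. Cell growth, read with BacTiter-Glo luminescence, gave the measured signal.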
TDP-43 yeast inh: TDP-43 toxicity inhibition in yeast. Potency, µM (highest dose often 46.1 µM), inactives show at the highest dose growth rescue (activation), most hits filed as activators. AID 652104. 410,000 compounds, 1.8% hits. TDP-43 expressing yeast growth rescue, BacTiter-Glo, 24 h; also: potency is read from the fitted curve at half-maximal effect; % of control where 0% means no effect; nearly all actives have a fitted effect of over 50% in size
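Cell-based yeast growth screen: TDP-43 expression induced in galactose, inoculum OD600=0.02 after raffinose pregrowth to mid-log. Read-out BacTiter-Glo luminescence at 24 hr, 30 deg C; inhibition of toxicity seen as signal increase.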
Abeta rescue: A-beta toxicity reversal in yeast. Potency, µM (doses to about 46.1 µM), hits mostly activators. yeast expressing A-beta42, growth rescue, OD600, 48 h; response scale: 0% DMSO, 100% iron-clioquinol control. 410,000 compounds, 0.063% hits. AID 1347071; also: potency is read from the fitted curve at half-maximal effect; nearly all actives have a fitted effect of over 55% in size
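Growth rescue measured by 600 nm absorbance after 48 h yeast culture at 30 C with compound. Values normalized between DMSO and an equimolar ferric chloride plus clioquinol control.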
LDHA block: blocks human lactate dehydrogenase A; purified LDHA, NADH/diaphorase-resazurin fluorescence; stronger effect = lower value; activity change, % (values are at about 110 or 230 µM); 480,000 compounds, 0.15% hits; AID 1347041; in the data active = activity change below about -30%; inconclusive = mostly about -25% to -30%;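 also: plate controls were DMSO wells for no effect and wells without enzyme for full effect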
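LDH5 2 nM; NADH 0.06 mM, pyruvate 0.2 mM; 200 mM Tris pH 7.4, EDTA, Tween-20; 5 min RT. Detection: diaphorase 0.133 mg/mL + resazurin 37 µM, fluorescence ex540/em590 at 0 and 20 min; normalized to enzyme-free and DMSO wells.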
Numbers without * were called inactive; i = inactive; ? = inconclusive; / = no result shown; ! = repeats disagree. Unless noted, calls follow the shape of the dose curve; as a rule, active = well fitted curve in the direction sought with a large enough effect; inconclusive = small, poorly fitted or top-dose-only effect, or another doubt; inactive = no such curve, though single readings can be large; an effect the other way counts as inactive or inconclusive.

SMILES	FUS yeast rescue	IDH1 R132H inh	aSyn yeast inh	TDP-43 yeast inh	Abeta rescue	LDHA block
O=C(Nc1ccon1)c1cc2c(s1)CCCC2	i	2.9%	-6.7%	-3.6%	i	-8.6
O=C(COc1ccccc1)Nc1ccccc1C(=O)NCc1ccco1	i	0.2%	0.7%	20µM*	i	-16.4
COC(=O)c1ccc(COC(=O)CC23CC4CC(CC(Br)(C4)C2)C3)o1	/	/	/	/	/	5.7
Cc1nc2c(c(=O)c3ccccc3n2C)c(=O)n1C1CCCCCC1	i	4.4%	4.4%	-17.9%	i	-8.9
CCCCN(C)c1nc(-c2ccco2)c2c(c1C#N)CC(C)(C)OC2	i	6.9%	-38.5%	20µM*	i	7.5
COc1ccc(CC(=O)NCCc2csc(-c3ccc(C(F)(F)F)cc3)n2)cc1	i	2.5%	-4.0%	11.3%	i	0.8
CCOc1ccc(OCCC(=O)OCC(=O)Nc2ccc(N3CCOCC3)cc2)cc1	i	3.2%	5.0%	0.0%	i	0.5
COc1cc(C#Cc2c(-c3cncn3C)n(C)c3ccc(-c4ccc5cc[nH]c5c4)cc23)cc(OC)c1	?	13.0%	-0.1%	20µM*	i	-2.7
COC(=O)[C@]12C[C@H](CC(=O)N3CCC(c4ccccc4)CC3)C(=O)N(Cc3ccccc3)C1=C[C@H](COCc1ccccc1)O[C@@H]2C	12.6µM*	/	/	/	/	/
CCN(CC)C(=O)c1noc2c1CC(C(C)(C)C)CC2 (stereo not given)	/	/	/	/	/	-3.1
Cc1cc(C(=O)CCl)c(C)n1Cc1ccco1	i	-4.1%	-30.8%	10µM*	i	-6.7
CN(c1ccccc1)c1nc2ccsc2c(=O)s1	i	5.6%	0.4%	14.1µM*	i	-4.0
O=C(C1CCN(Cc2cccs2)CC1)N1CCN(Cc2ccc3c(c2)OCO3)CC1	i	5.1%	-8.6%	-24.3%	i	-32.5*
CN(C(=S)NC(=O)C12CC3CC(CC(C3)C1)C2)c1ccc(O)cc1	i	7.9%	-4.8%	17.8µM*	i	19.5
CCN1C(=O)C(CC(=O)Nc2ccccc2Cl)N(NC(=O)c2cccc(F)c2)C1=S (stereo not given)	/	9.8%	15.0%	6.31µM*	i	4.2
CC(C)c1ccccc1NC(=O)c1csc2c1CCCC2	/	/	/	/	/	6.2
O=C(CSc1nnc(-c2ccco2)o1)c1ccccc1Cl	22.4µM*	10.9%	-4.0%	?	i	2.6
CC(C)(C)n1nc(-c2ccc(Cl)cc2)c2c(N)ncnc21	i	6.0%	2.51µM*	-45.9%	i	-4.3
COC(=O)C1=NN(C(=O)c2ccc(Cl)cc2)C(O)(c2ccccc2)C1 (stereo not given)	i	2.3%	20µM*	26.8%	i	1.3
COc1ccc(NC(=O)C(c2ccc(OC)cc2)N(Cc2ccco2)C(=O)CC2NC(=O)NC2=O)cc1 (stereo not given)	i	2.9%	8.9%	17.0%	i	-3.6
O=C(Nc1ccon1)c1cc2c(s1)CCCCCC2	i	2.9%	1.3%	12.6µM*	i	-3.3
C=CCOc1ccc(CNC2CC2)cc1	/	/	/	/	/	3.1
CC(=O)Nc1ccc(NC(=O)CSc2nc3ccccc3nc2N2CCCCC2)cc1	i	?	5.5%	3.7%	i	-12.6
Cc1ccc(N2CCN(C(=O)C(=O)c3cccc([N+](=O)[O-])c3)CC2)cc1	i	/	-3.3%	15.8µM*	i	-3.4
CCCCC/C=C/C1=CC(=O)C[C@H](c2ccc(OC)c(OC)c2)C1	?	7.3%	?	35.5µM*	i	2.6
SMILES	FUS yeast rescue	IDH1 R132H inh	aSyn yeast inh	TDP-43 yeast inh	Abeta rescue	LDHA block
COc1ccc(-c2ccc(C(=O)NC3CCCCC3)c3occc23)c(C)c1	i	/	-0.2%	12.6µM*	i	-1.9
O=C(C1COc2ccccc2O1)N1CCN(c2nc3c(F)cccc3s2)CC1 (stereo not given)	i	-5.9%	/	10µM*	12.6µM*	4.5
O=C(NCCc1ccccc1)c1nn(-c2ccccc2Cl)nc1CO	i	-14.0%	/	35.5µM*	i	-4.9
CC1Cc2cc(S(=O)(=O)NCCc3ccc(Cl)cc3)ccc2N1C(=O)C1CCC1 (stereo not given)	i	-23.8%	/	17.8µM*	?	-2.9
COc1ccc(C(=O)NNC(=O)Cc2ccc(Cl)cc2)cc1	i	7.1%	0.4%	24.9%	i	-1.8
Cc1ccccc1C(=O)OC(C)C(=O)c1ccc2c(c1)CCC2 (stereo not given)	/	/	/	/	/	-13.9
COc1cccc(/C=C/c2nc(C#N)c(N3CCN(C(C)=O)CC3)o2)c1	/	/	/	/	/	-6.9
O=C(NCCNc1cnccn1)c1cnccn1	/	/	/	/	/	-0.4
COc1ccc2c(C)c(CCC(=O)NCCc3ccc(Cl)cc3)c(=O)oc2c1	i	-14.4%	/	22.4µM*	i	-16.7
Cc1cc(N2CCOCC2)nc(SCC(=O)OCc2ccccc2)n1	i	-0.9%	2.2%	3.2%	i	-1.8
CCN(CC)S(=O)(=O)c1ccc2c(c1)CC(C(=O)NCCc1ccc(Cl)cc1)N2C(C)=O (stereo not given)	/	/	/	/	/	9.2
CC1(C(=O)Nc2cccc3ncccc23)CCN1C(=O)Cc1ccc(-c2ccccc2)cc1 (stereo not given)	?	/	7.1%	25.1µM*	i	0.5
CCOc1ccc(NC(=O)CSCc2cnn(-c3ccccc3)c2-n2cccc2)cc1	i	9.4%	11.1%	20µM*	i	1.7
Cc1ccc2ccc3c(c2n1)NS(=O)(=O)c1ccc(C(F)(F)F)cc1-3	/	/	10µM*	/	/	2.6
CCCCCSc1nc2c(c(=O)[nH]c(=O)n2C)n1CC	i	14.7%	-8.7%	12.6µM*	i	0.2
Cc1ccc(CNS(=O)(=O)c2ccc(Cl)s2)cc1	i	-2.1%	9.1%	12.6µM*	i	-7.7
CC1(C(=O)NS(=O)(=O)c2ccccc2Cl)CCN1C(=O)C1(c2ccc(Cl)cc2)CCC1 (stereo not given)	i	/	-0.3%	12.6µM*	i	-5.8
Nc1ccc2nc(SCc3ccccc3F)sc2c1	i	14.9%	29.4%	12.6µM*	i	2.5
CN1OC[C@@H]2CN(S(=O)(=O)c3cccc4ccccc34)[C@H](c3ccc(-c4ccccc4)cc3)C[C@@H]21	i	-12.2%	11.5%	?	i	-30.3*
COc1cccc(C(Nc2ccccc2)c2ccc3ccc(C)nc3c2O)c1 (stereo not given)	i	/	17.8µM*	22.4µM*	?	4.5
O=C(COC(=O)/C=C/c1ccc(C(F)(F)F)cc1)NC1CCCC1	i	17.4%	10.8%	10µM*	i	-1.9

From PubChem
